# Compound activity deposited in PubChem by National Center for Advancing Translational Sciences (NCATS).
# Cruzain inh noDet: blocks cruzain activity in detergent-free assay. hit rate 2.3% among 200,000. AID 1476. Potency, µM, for the others: max response, negative = inhibition, hits mostly inhibitors. purified cruzain, Z-FR-AMC fluorescence, no detergent. P25779;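 further: plate controls were enzyme without inhibitor for no effect and buffer without enzyme for full effect; nearly all actives have a fitted effect of over 40% in size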
# Target sequence (P25779 123-467 limits assumed): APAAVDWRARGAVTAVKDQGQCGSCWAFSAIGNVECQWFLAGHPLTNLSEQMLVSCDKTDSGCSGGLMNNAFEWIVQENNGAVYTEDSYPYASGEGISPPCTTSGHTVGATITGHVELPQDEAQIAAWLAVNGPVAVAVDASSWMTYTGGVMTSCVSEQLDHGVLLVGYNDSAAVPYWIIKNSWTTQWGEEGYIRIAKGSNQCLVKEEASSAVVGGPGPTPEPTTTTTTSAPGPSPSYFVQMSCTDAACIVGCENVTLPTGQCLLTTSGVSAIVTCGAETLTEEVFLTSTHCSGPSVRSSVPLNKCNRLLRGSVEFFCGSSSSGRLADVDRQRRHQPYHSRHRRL
#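 Detergent-free condition (0.00005% Triton X-100) in acetate buffer pH 5.5 with DTT. 1.5 nM enzyme and compound were pre-mixed 15 min, then 2 uM Z-FR-AMC substrate added; reaction progress from fluorescence change between first and third reads (60 s).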
# Cruzain Triton: cruzain (T. cruzi) inhibition with detergent | purified cruzain, Z-FR-AMC fluorescence, 0.01% Triton | AID 1478 | Potency, µM, for inactives: max response, negative = inhibition, usual class: inhibitors | hit rate 0.43% among 200,000 | P25779;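 further: plate controls were neutral wells for no effect and buffer without enzyme for full effect; nearly all actives have a fitted effect of over 40% in size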
#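 15 min RT preincubation of 1.5 nM cruzain with compound, then 2 uM Z-FR-AMC added; kinetic AMC fluorescence, 60 s delta. Triton X-100 0.01%, pH 5.5.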
# Active calls of the source: *; ? = inconclusive. Compounds with a hit are over-represented: about 2.4% of the library has one in this group of screens. The call rests on the fitted dose curve; in most records, active means well fitted curve in the direction sought with a large enough effect; inconclusive means small, poorly fitted or top-dose-only effect, or another doubt; inactive means no such curve, though single readings can be large; an effect the other way counts as inactive or inconclusive. Potency means the concentration at half of the fitted maximal effect.
SMILES,Cruzain inh noDet,Cruzain Triton
COc1cccc(-n2nnnc2SCC(=O)Nc2ccc3c(c2)OCCO3)c1,-6%,6%
c1ccc2sc(Nc3nc4cc5c(cc4s3)OCO5)nc2c1,25µM*,1%
CCSC1=C(C#N)C(c2cccs2)C(C(=O)OC)=C(C)N1 (configuration not stated),-11%,-2%
CCOc1ccc(Nc2sc(C(=O)c3ccc4c(c3)OCO4)c(N)c2S(=O)(=O)c2ccc(C)cc2)cc1,3.2µM*,-3%
CCOP(=O)(OCC)c1nc(/C=C/c2ccccc2)oc1NCc1ccc(OC)cc1,?,23%
COc1ccc(C(=O)Nc2noc3ccccc23)cc1,-7%,-4%
Nc1nc(NC(=O)c2cccc(S(=O)(=O)N3CCCCCC3)c2)nc(-c2ccccc2)n1,20µM*,0%
COc1ccc2ccccc2c1C1CC(=O)N2CN(C3CCCCC3)CSC2=C1C#N (configuration not stated),?,-15%
CCN(CC(=O)NC(C)C)Cc1nc2sc3c(c2c(=O)[nH]1)CCC3,-2%,-5%
N#Cc1nc(-c2ccco2)oc1N1CCOCC1,-10%,-8%
CN(C)S(=O)(=O)c1cc(NC(=O)CSc2nn(-c3ccc(Cl)cc3)c(=S)s2)ccc1Cl,25µM*,-4%
O=C(C[n+]1ccc2ccccc2c1)Nc1cc(C(F)(F)F)ccc1Cl,4%,-2%
COc1ccc(N2C(=O)CS(=O)(=O)C23C(=O)N(Cc2c(F)cccc2Cl)c2ccccc23)cc1 (configuration not stated),7.9µM*,-3%
CCn1c(=O)c(C(=O)NNS(=O)(=O)c2ccc(C)cc2)c(O)c2ccccc21,0%,-7%
O=C(NC1=NCCS1)c1cc(-c2ccc(-c3ccccc3)cc2)nc2ccccc12,7.9µM*,-3%
CN(C)S(=O)(=O)c1ccc(N2CCCC2)c(C(=O)Nc2nc3c(ccc4ccccc43)s2)c1,7.9µM*,-4%
O=C(CSc1nc2ccccc2[nH]1)N1c2ccccc2Sc2ccccc21,-3%,-6%
Fc1ccc(NC(=S)N/N=C/c2cccc(Br)c2)c(F)c1,25µM*,-5%
CCn1c2ccccc2c2cc(N)ccc21,7.9µM*,-2%
O=c1c2ccccc2nc(SCc2ccccc2)n1Cc1ccco1,-27%,-9%
COc1ccc(S(=O)(=O)NCCC(C)C)cc1OC,5%,2%
COC(=O)CNC(=O)C1CCN(C(=O)OCc2ccccc2)CC1,-1%,-5%
CN(C)CCCNc1oc(/C=C/c2ccc(F)cc2)nc1C#N,25µM*,?
CCOC(=O)c1sc(Nc2nc3cc4c(cc3s2)OCO4)cc1C,25µM*,-7%
CCOC(=O)c1c(-c2ccccc2)oc2ccc(OCc3ccc(C)cc3)cc12,10%,-1%
SMILES,Cruzain inh noDet,Cruzain Triton
O=C1OCCN1C(=O)[C@H]1[C@H](c2ccccc2)C(c2ccc(F)cc2)=NN1c1ccc(Br)cc1,20µM*,-6%
O=C(Nc1nc(-c2ccc(F)cc2)cs1)C1CCCO1 (configuration not stated),-5%,-7%
CC(=O)Nc1c(C)nn(-c2ccccc2)c1N1CCC(C(=O)NCc2ccccc2Cl)CC1,15%,28µM*
COc1nc(Nc2ccc([N+](=O)[O-])cc2)nc(NC(C)C)n1,-19%,-14%
COc1cc2c(C#N)c(N3CCc4ccccc4C3)nc(N)c2c(N)n1,13µM*,-9%
Cc1cc(C)cc(NC(=O)Cn2c(=O)n(CCC(C)C)c(=O)c3cccnc32)c1,-1%,1%
COc1ccc(/C=C/C(=O)/C=C/c2ccc(OC)cc2OC)c(OC)c1,3.2µM*,6%
COc1ccc(NC(=O)c2ccccc2NC(=O)C2CCCO2)cc1 (configuration not stated),-5%,6%
Cc1nc2cc(NC(=O)N3CCN(c4ccccn4)CC3)ccc2o1,3%,8%
Cc1ccc(/C=N/Nc2nc3ccccc3[nH]2)s1,-24%,-17%
COc1ccc(NC(=O)C2CCCN(S(=O)(=O)c3cn(C)cn3)C2)cc1Cl (configuration not stated),-7%,-1%
CN(C)c1ccc(/C=C2\SC(=S)N(Nc3ncc(C(F)(F)F)cc3Cl)C2=O)cc1,13µM*,-9%
Cc1ccc(NS(=O)(=O)c2ccc(Cl)c(NC(=S)NC(=O)C3CCCCC3)c2)cc1Cl,32µM*,2%
COc1ccc(OC)c(Nc2nc(-c3sc(NC(=O)CC(C)C)nc3C)cs2)c1,-29%,-1%
Cc1ccc(C2C(C(=O)O)c3ccccc3C(=O)N2C)c(C)c1 (configuration not stated),-5%,-1%
COc1ccc(C=O)cc1,5%,8%
CCCOc1ccc(-c2c(C(=O)N/N=C/c3ccc(OC)cc3)nnn2-c2nonc2N)cc1,?,-8%
COCCn1c(SCc2nc3scc(-c4ccc(Cl)cc4)c3c(=O)[nH]2)nnc1-c1cccc(C)c1,25µM*,-6%
Cc1cc2nc(-c3ccc(SCC(=O)N4CCOCC4)nc3)[nH]c2cc1C,?,-10%
COc1cc(/C=c2\sc3n(c2=O)C(c2ccccc2)C(c2ccccc2)=NN=3)ccc1O (configuration not stated),16µM*,5%
CCCc1ccc(-c2cc(C(=O)N/N=C/c3ccc([N+](=O)[O-])o3)c3ccccc3n2)cc1,16µM*,-2%
O=C(O)CCNC(=O)c1cncc(Br)c1,-1%,10%
Cc1ccc(CNC(=O)c2cc3c(=O)n4cccc(C)c4nc3n(CC3CCCO3)c2=N)cc1 (configuration not stated),?,-4%
CC[N+](C)(CC)CCOC(=O)C(O)(c1ccccc1)C1CCCCC1 (configuration not stated),-5%,1%
N#Cc1c[nH]n2c(NC3CCCC3)c(-c3cccc(Br)c3)nc12,?,-7%
SMILES,Cruzain inh noDet,Cruzain Triton
Cc1cc(=O)oc2cc(OCc3ccc(C(=O)N4CCN(c5ccccc5)CC4)cc3)ccc12,-28%,-5%
COC(=O)c1ccc(C(C(=O)NC2CCCCC2)N(Cc2ccc(F)cc2)C(=O)Cc2cccs2)cc1 (configuration not stated),17%,-4%
CCOC(=O)c1ccc(-c2ccc(/C=C(\C#N)C(=O)NCc3cccs3)o2)cc1,-1%,0%
CCOC(=O)c1c(-c2ccccc2)oc2ccc(NS(=O)(=O)c3ccc(C(C)C)cc3)cc12,20µM*,-3%
Cc1cccc(C)c1-n1ncc(C(=O)Nc2ccc3c(c2)OCO3)c1C1CCN(C(=O)OC(C)(C)C)CC1,-17%,-10%
COC(=O)N/N=C/c1cc(Cl)cc(Cl)c1OCc1ccccc1,-10%,-7%
Cc1ccc(C(C)NC(=O)c2c(C)noc2C)cc1C (configuration not stated),7%,1%
CCOc1ccc2[nH]c(=O)c(CN(Cc3ccco3)C(CC)c3nnnn3Cc3ccccc3)cc2c1 (configuration not stated),11%,-11%
CCOc1ccccc1C1C(C#N)=C(N)Nc2onc(-c3ccccc3)c21 (configuration not stated),-22%,3%
COc1ccccc1C(=O)Nc1nc2nc(C)cc(=O)n2[nH]1,1%,4%
Cc1ccc(S(=O)(=O)n2c3ccc(Cl)cc3c3nc(C)sc32)cc1,?,-6%
O=C(Oc1ccc(NC2=C(Cl)C(=O)c3ccccc3C2=O)cc1)c1ccc([N+](=O)[O-])cc1,13µM*,-3%
CC(C)c1ccccc1NC(=O)COC(=O)CCN1C(=O)/C(=C\C=C\c2ccccc2)SC1=S,16µM*,-11%
Cc1ccc(NS(=O)(=O)c2ccc3c(c2)CCCN3C(=O)C2CCC2)cc1Cl,-19%,-5%
Cc1ccc(NC(=S)c2nc3ccccc3[nH]2)c(C)c1,-24%,-8%
